A selection: hits, their analogues and other compounds. The true share with any hit is near 19%.
TDP1 cell CPT: growth inhibition of DT40 Tdp1-/-;hTDP1 cells with camptothecin (screen for TDP1 inhibitors). Potency, µM (series often up to 46.2 µM), without a hit: at the top dose activity change, negative = growth inhibition, usual class: inhibitors. chicken DT40 Tdp1-/-;hTDP1 cells + 20 nM CPT, ATP luminescence, 48 h. 12% of 420,000 active; also: potency is read from the fitted curve at half-maximal effect; nearly all actives have a fitted effect of over 55% in size
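Chicken DT40 Tdp1-/- cells complemented with human TDP1, 400 cells/well, exposed to compounds plus 20 nM camptothecin for at least 48 h at 37 C; viability read as ATP content by CellTiter-Glo luminescence.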
DT40 TDP1 no CPT: qHTS for Inhibitors of human tyrosyl-DNA phosphodiesterase 1 (TDP1): qHTS in cells in absence of CPT | DT40 Tdp1-/- hTDP1 cells, no CPT, ATP luminescence, 48 h | Potency, µM (top dose mostly 46.2 µM), without a hit: at the highest dose activity change, negative = growth inhibition, most hits filed as inhibitors | 15% of 420,000 active; also: potency is read from the fitted curve at half-maximal effect; nearly all actives have a fitted effect of over 55% in size
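DT40 Tdp1-/-;hTDP1 cells, no CPT (DMSO vehicle only), 400 cells/well; compounds pin-transferred; ≥48 hr, 37 °C; CellTiter-Glo 30 min RT dark, luminescence read.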
HT1080NT lethal: kills 2HG-producing HT-1080-NT fibrosarcoma cells; 1.6% of 360,000 active; Potency, µM (titrated, usually from 46.1 µM), inactives show at the top dose activity, negative = less viability, usual class: cytotoxic; HT-1080-NT fibrosarcoma viability, CellTiter-Glo ATP luminescence, 48 h; AID 686970;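 also: NT is the 2HG producing partner of a matched IDH1 knockdown line; potency is read from the fitted curve at half-maximal effect; 0% = DMSO-treated cells and -100% = media-only wells without cells; nearly all actives have a fitted effect of over 55% in size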
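Luminescent CellTiter-Glo readout after 48 hours of compound exposure at 37 degrees C defined viability of HT-1080-NT cells. Activity was normalized to DMSO wells and cell-free media wells; concentration-response curves were fitted and assigned curve classes.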
IL-1B inflam inh: inflammasome signaling inhibition, IL-1 beta readout; activity change, % at 57.5 µM; 4.7% of 360,000 active; THP-1 LPS/ATP IL-1B secretion, AlphaLISA, 16 h; hits give low values; in the data active = activity change below about -50%; inconclusive = mostly about -30% to -49%
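Secreted IL-1B measured by AlphaLISA bead assay after 16 h compound exposure of THP-1 cells; compounds (final up to 57.5 uM) added 1 h before LPS (250 ng/mL) and ATP (1.25 mM) stimulation; lower signal means less secretion.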
HT1080 IDH1KD tx: kills HT-1080 cells with IDH1 knockdown; HT-1080 IDH1 knockdown viability, ATP luminescence, 48 h; Potency, µM (top dose mostly 46.1 µM), for inactives: at the top dose activity, negative = toxicity, usual class: cytotoxic; 2% of 360,000 active; AID 686971;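 also: potency is read from the fitted curve at half-maximal effect; 0% = DMSO wells and -100% = cell-free medium wells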
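CellTiter-Glo luminescence after 48 h compound exposure at 37 degrees C of IDH1-knockdown HT-1080 cells in 5% FBS RPMI. %Activity scaled between DMSO wells and cell-free media wells, with curves fitted and assigned curve classes.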
ELG1 DNA repair: ELG1-dependent DNA repair inhibition; 2.3% of 330,000 active; AID 504467; HEK293T ELG1-luciferase reporter, luminescence, 16 h; DNA damage induced by 5-fluorouridine; Potency, µM (highest dose often 46.1 µM), for the others: at the top dose activity change, negative = inhibition, hits mostly inhibitors; also: potency is read from the fitted curve at half-maximal effect; nearly all actives have a fitted effect of over 55% in size
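Cells (2,000 per well) received 5-fluorouridine plus test compound or DMSO and were incubated 16 hr at 37 °C, 5% CO2. Luciferase activity was read by luminescence 30 min after ONE-Glo addition; signal suppression marked inhibition of damage-induced ELG1 function.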
Numbers without * were called inactive; u = inconclusive; x = no result given; [ ] = another dose, or the depositor's remark. Unless noted, calls follow the shape of the dose curve; as a rule, active = well fitted curve in the direction sought with a large enough effect; inconclusive = small, poorly fitted or top-dose-only effect, or another doubt; inactive = no such curve, though single readings can be large; an effect the other way counts as inactive or inconclusive. Unless noted, % is scaled to controls: 0 for no effect and ±100 for the full control effect.

SMILES	TDP1 cell CPT	DT40 TDP1 no CPT	HT1080NT lethal	IL-1B inflam inh	HT1080 IDH1KD tx	ELG1 DNA repair
CCN1C(=O)[C@H]2[C@@H](c3ccc(-c4cccc(Cl)c4)cc3)N3CCCC[C@@]3(C(=O)OC)[C@H]2C1=O	u	u	-11%	-1	-5%	12%
Oc1cc(O)c(/C=C/c2ccnc3ccccc23)c(O)c1	11%	-18%	x	x	x	x
C#CCOc1ccc(/C=C2\SC(=S)N(Cc3cccnc3)C2=O)cc1	3.3µM*	4.6µM*	-2%	6	u	12%
O=C(NCCc1cccnc1)c1cc(COc2ccc(F)cc2F)on1	u	23µM*	u	-3	u	7%
Cc1cccc(NC(=O)CNC(=O)CN2C(=O)NC3(CCCCC3C)C2=O)c1C (stereo not given)	-1%	1%	0%	6	-7%	14%
CCc1cc2cc(C)ccc2nc1SCC(=O)N1CCN(C(=O)c2ccco2)CC1	13µM*	21µM*	-10%	-21	-3%[9.24 µM]	u
Cc1ccc(Nc2c(-c3ccc(N4CCOCC4)cc3)nc3ncccn23)c(C)c1	u	16µM*	-8%	u	-7%	12µM*
CC1CCN(c2ccccc2NC(=S)NC(=O)c2ccco2)CC1	u	29µM*	-16%	3	-25%	x
COC(=O)/C=C/c1cnc2ccccc2c1	-26%	u	1%	-17	14%	u
CCCCC(=O)Nc1nnc(CCc2ccccc2)s1	-5%	-28%	4%	6	0%	12%
CCCCn1c(N)c(N(CC)C(=O)c2cnc(C)cn2)c(=O)[nH]c1=O	-4%	-1%	3%	-13	0%	6%
COC(=O)c1ccccc1NC(=O)CSc1nc2ncccc2[nH]1	-3%	-24%	5%	15	10%	2%
COc1ccc(/C=C/C(=O)NC(=S)NNC(=O)c2cc(OC)c(OC)c(OC)c2)cc1	u	9.2µM*	-17%	84	u	7.3µM*
CCc1ccc(CCC(=O)N2CCN(S(=O)(=O)c3sc(C(=O)O)c(C)c3C(=O)O)CC2)cc1	-12%	-3%	-5%	-5	1%	x
Cc1ccc(-n2c(SCC(=O)N/N=C/c3ccccc3OCC(=O)O)nc3ccccc3c2=O)cc1	11%	5%	5%	-2	2%	4%
COc1cccc(C2=CC(=O)C[C@H](c3ccc4c(c3)OCO4)C2)c1	-23%	u	-2%	-9	-9%	u
O=C(c1n[nH]c2ccccc12)N1CCN(S(=O)(=O)c2ccc(Cl)cc2)CC1	u	18µM*	9%	-16	6%	-8%
O=C(C=Cc1ccco1)c1cc(Cl)ccc1O	u	u	-1%	-91*	7%	x
CN(C)c1ccc(NC(=O)CSc2nc(N)c(C(=O)Nc3ccc(N(C)C)cc3)s2)cc1	10µM*	13µM*	-26%	u	u	-51%
CCc1ccc(C2=CC(c3cc(Br)ccc3F)n3ncnc3N2)cc1 (stereo not given)	23µM*	18µM*	-8%	u	-7%	u
Cc1cc(C(=O)OCC(=O)Nc2ccccc2Br)c(C)o1	-18%	-1%	11%	-1	20%	4%
CC(=O)Oc1ccc(/C=C2/CCc3ccccc3C2=O)cc1	u	u	-7%	-13	1%	u
CC(C)COC(=O)N1CCCC(c2cc(C(=O)Nc3ccccc3Cl)no2)C1 (stereo not given)	-20%	-20%	-18%	-2	-25%	x

Screens (PubChem BioAssay)
